Test results taken from PubChem BioAssay.
Active and inactive are the calls of the source. Unless noted, how the calls were made is not given here.

Assays:
[1] = system: Wnt5a (protein binding on small-molecule microarray); experiment: small molecules binding Wnt5a protein – biophysical, small-molecule microarray, 635/667 nm fluorescence, primary screen (AID 1142); details: 635 nm fluorescence, higher = more signal;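 further: fluorescence read at 667 nm with signal to noise per printed feature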
[2] = ATP-based viability of Huh7 replicon cells – cell-based, CellTiter-Glo luminescence, basal, 48 h, cytotoxicity control for HCV replication inhibitor project, primary screen (AID 1143); details: higher = more signal, called active from +8 up or from −8 down;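 further: Huh7 hepatoma cells carrying a hepatitis C replication reporter with no stimulus; test concentration not given here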
[3] = Pseudomonas biofilm growth suppression – PAO1 strain, BacTiter-Glo luminescence, LB-PBS, primary screen (AID 1144); details: P. aeruginosa PAO1 biofilm, 12 h, higher = more signal
[4] = basal CRE-LacZ reporter activity in PC12 – cell-based, unstimulated, primary screen (AID 1145); details: no forskolin, luminescence, 4.5 h, higher = more signal, called active from +8 up or from −8 down
[5] = forskolin-driven CRE-LacZ activity in PC12 – cell-based, CRE-LacZ reporter, forskolin-stimulated, primary screen (AID 1146); details: luminescence, 4.5 h, higher = more signal, called active from +8 up or from −8 down;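 further: PC12 cells with 6xCRE LacZ reporter stimulated by forskolin 10 µM; beta-galactosidase reporter signal reflecting CREB driven transcription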
[6] = biological target: Streptavidin (Streptomyces avidinii) (UniProt P22629); experiment: compounds binding control protein streptavidin – biophysical, small-molecule microarray, 635/667 nm fluorescence, artefact control for SMM compound annotation, primary screen (AID 1147); details: higher = more signal;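 further: signal reflects streptavidin binding to arrayed compounds as a control protein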
Sequence of Streptavidin (Streptomyces avidinii) (P22629 whole entry, looked up): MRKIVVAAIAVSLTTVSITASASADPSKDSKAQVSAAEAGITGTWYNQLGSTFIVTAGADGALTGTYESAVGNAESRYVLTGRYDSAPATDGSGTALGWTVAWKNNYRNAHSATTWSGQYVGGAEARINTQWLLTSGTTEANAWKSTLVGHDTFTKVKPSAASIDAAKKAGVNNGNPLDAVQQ

[7] = probe aInhba binding on compound microarray – biochemical, small-molecule microarray, 635/667 nm fluorescence, primary screen (AID 1148); details: higher = more signal;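 further: score merges 667nm spot fluorescence with signal-to-noise for antibody binding to printed compounds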
[8] = biological target: Torsin-1A (Homo sapiens) (UniProt O14656); experiment: TOR1A wild-type binding on microarray – cell lysate, small-molecule microarray, lysate, 635/667 nm, primary screen (AID 1149); details: COS7 hTOR1A-WT lysate, 635 nm fluorescence, higher = more signal
Sequence of Torsin-1A (Homo sapiens) (O14656 whole entry, looked up): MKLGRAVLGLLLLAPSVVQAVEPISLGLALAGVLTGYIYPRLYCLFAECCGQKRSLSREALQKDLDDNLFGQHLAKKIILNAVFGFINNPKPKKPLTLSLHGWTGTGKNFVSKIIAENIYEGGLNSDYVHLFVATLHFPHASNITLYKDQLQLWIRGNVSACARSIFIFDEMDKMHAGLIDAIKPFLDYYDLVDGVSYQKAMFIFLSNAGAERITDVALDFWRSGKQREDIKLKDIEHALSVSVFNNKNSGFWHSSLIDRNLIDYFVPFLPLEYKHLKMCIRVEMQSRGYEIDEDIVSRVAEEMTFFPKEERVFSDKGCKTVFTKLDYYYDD

[9] = biological target: Torsin-1A (Homo sapiens) (UniProt O14656); experiment: torsin A mutant lysate binding on microarrays – cell lysate, small-molecule microarray, COS7 lysate, 635/667 nm fluorescence, primary screen (AID 1150); details: COS7 hTOR1A mutant lysate, 635 nm fluorescence, higher = more signal;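 further: score pools 667 nm emission and signal to noise measuring lysate protein binding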
[10] = system: Sonic hedgehog protein (Shh); experiment: Sonic hedgehog microarray binding compounds – biochemical, small-molecule microarray, 635/667 nm fluorescence, primary screen (AID 1151); details: 635 nm fluorescence, higher = more signal;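 further: Shh protein binding to compounds spotted on small-molecule microarray slides; score combines spot fluorescence intensity with signal-to-noise across triplicate slides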
[11] = optical density shifts of acrAB sulA E. coli – strain DRC41, OD650, 48 h, E. coli filamentation inducer project, primary screen (AID 1152); details: higher = more signal, called active from +8 up or from −8 down;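 further: E. coli MC1000 strain DRC41 lacking acrAB efflux pump and sulA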
[12] = probe aLefty1 binding on compound microarray – biochemical, small-molecule microarray, 635/667 nm fluorescence, primary screen (AID 1153); details: higher = more signal;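 further: score merges spot fluorescence with signal-to-noise ratio from the scanned slide images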
[13] = plasmodial surface anion channel blockers, osmotic lysis – cell-based, P. falciparum Indochina, OD700, 1 h, primary screen (AID 1154); details: P. falciparum Indochina infected RBC osmotic lysis, higher = more signal, called active from +8 up or from −8 down
[14] = plasmodial surface anion channel blockers, osmotic lysis – cell-based, P. falciparum Indochina, OD700, 2 h, primary screen (AID 1155);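 further: lysis reports solute entry through the parasite surface anion channel PSAC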; details: P. falciparum Indochina infected erythrocytes, higher = more signal, called active from +8 up or from −8 down
[15] = changes in parasitized red cell lysis, either direction – P. falciparum Indochina, OD700, 3 h, PSAC antagonist project, primary screen (AID 1156); details: P. falciparum-infected erythrocytes, osmotic lysis, higher = more signal, called active from +8 up or from −8 down
[16] = plasmodial surface anion channel blockers, osmotic lysis – cell-based, P. falciparum Indochina, OD700, 18 h, primary screen (AID 1157); details: P. falciparum Indochina infected erythrocytes, osmotic lysis OD700, 18 h; higher = more signal, called active from +8 up or from −8 down
[17] = S6 kinase pathway phospho-S6 level changes – cell-based, A549, cytoblot, luminescence, serum-stimulated, primary screen (AID 1158); details: 5 h, higher = more signal;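 further: serum-stimulated A549 lung adenocarcinoma cells; signal is phosphorylated S6 detected by cytoblot immunostaining with HRP secondary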
[18] = biological target: NADPH oxidase 2 (Homo sapiens) (UniProt P04839); experiment: compounds shifting NOX2 Amplex Red fluorescence – cell-based, HEK293-NOX2, PMA-stimulated, NOX inhibitor project, primary screen (AID 1159); details: 45 min, higher = more signal, called active from +8 up or from −8 down; further: test concentration not given here
Sequence of NADPH oxidase 2 (Homo sapiens) (P04839 whole entry, looked up): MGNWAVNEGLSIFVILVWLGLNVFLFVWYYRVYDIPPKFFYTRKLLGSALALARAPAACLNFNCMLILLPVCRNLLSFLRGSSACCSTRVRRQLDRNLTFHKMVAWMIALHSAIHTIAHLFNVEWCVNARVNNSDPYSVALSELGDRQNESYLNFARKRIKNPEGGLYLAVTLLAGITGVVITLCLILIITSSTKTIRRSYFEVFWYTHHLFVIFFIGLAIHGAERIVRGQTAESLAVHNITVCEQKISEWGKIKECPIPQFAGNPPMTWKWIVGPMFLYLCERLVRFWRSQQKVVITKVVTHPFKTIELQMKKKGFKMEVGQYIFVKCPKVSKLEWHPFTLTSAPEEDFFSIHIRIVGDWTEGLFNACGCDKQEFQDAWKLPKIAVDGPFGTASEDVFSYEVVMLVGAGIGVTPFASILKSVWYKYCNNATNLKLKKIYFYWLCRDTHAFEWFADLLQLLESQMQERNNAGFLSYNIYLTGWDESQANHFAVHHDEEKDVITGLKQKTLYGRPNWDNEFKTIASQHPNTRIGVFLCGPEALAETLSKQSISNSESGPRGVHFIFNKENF

[19] = biological target: NADPH oxidase 4 (Homo sapiens) (UniProt Q9NPH5); experiment: compounds shifting NOX4 Amplex Red fluorescence – cell-based, HEK293-NOX4, tetracycline-induced, NOX inhibitor project, primary screen (AID 1160); details: HEK293-NOX4, Amplex Red H2O2 fluorescence, 45 min; higher = more signal, called active from +8 up or from −8 down
Sequence of NADPH oxidase 4 (Homo sapiens) (Q9NPH5 whole entry, looked up): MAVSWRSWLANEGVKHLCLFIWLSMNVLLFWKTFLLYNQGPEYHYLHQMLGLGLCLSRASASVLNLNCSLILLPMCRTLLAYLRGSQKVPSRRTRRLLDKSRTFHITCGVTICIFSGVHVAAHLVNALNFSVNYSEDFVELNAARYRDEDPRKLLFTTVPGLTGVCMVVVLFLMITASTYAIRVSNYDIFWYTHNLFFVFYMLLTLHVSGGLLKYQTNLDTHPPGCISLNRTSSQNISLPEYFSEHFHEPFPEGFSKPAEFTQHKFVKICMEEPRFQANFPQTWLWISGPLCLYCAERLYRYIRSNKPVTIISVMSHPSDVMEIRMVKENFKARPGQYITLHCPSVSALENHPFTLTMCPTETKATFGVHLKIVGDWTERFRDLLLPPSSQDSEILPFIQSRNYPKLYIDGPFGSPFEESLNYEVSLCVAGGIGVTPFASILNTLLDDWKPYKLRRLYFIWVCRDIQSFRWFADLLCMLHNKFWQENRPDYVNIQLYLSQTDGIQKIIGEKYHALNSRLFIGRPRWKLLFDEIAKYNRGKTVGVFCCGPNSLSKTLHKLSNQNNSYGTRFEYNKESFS

[20] = biological target: NADPH oxidase 5 (Homo sapiens) (UniProt Q96PH1); experiment: compounds shifting NOX5 Amplex Red fluorescence – cell-based, HEK293-NOX5, NOX inhibitor project, primary screen (AID 1161); details: HEK293-NOX5, ionomycin, 45 min, higher = more signal
Sequence of NADPH oxidase 5 (Homo sapiens) (Q96PH1 whole entry, looked up): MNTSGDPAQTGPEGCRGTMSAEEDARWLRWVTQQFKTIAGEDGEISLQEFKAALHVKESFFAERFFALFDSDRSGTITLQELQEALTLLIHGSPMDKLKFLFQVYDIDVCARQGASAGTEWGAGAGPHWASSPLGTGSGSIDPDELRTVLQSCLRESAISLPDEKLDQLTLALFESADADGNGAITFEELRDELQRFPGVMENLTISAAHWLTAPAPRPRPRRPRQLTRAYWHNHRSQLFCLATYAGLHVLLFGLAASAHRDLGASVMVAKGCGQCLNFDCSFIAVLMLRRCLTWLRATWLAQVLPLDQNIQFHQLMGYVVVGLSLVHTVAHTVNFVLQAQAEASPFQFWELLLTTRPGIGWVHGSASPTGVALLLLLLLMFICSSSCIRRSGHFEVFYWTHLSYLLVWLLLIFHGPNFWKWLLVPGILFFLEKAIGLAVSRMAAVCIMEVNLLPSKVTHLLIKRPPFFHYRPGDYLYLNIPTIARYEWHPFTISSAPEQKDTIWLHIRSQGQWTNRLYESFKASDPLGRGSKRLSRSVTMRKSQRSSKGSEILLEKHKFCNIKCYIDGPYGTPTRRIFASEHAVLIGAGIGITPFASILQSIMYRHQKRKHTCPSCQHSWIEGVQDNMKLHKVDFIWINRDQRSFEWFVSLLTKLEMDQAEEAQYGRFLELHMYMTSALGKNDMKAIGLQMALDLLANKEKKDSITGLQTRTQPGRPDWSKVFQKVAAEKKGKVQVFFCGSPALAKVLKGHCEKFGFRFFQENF

## CN(C)CCCCNC(=O)[C@H]1C[C@H]2C(=O)NCC(=O)N2[C@H]1c1cccc(OCCO)c1
[1]
  composite z-score: 0.133
[2]
  z-score: 0.344 (inactive)
[3]
  z-score: -0.254 (inactive)
[4]
  z-score: -0.398 (inactive)
[5]
  z-score: 0.586 (inactive)
[6]
  composite z-score: -1.04
[7]
  composite z-score: -0.202
[8]
  composite z-score: 0.0774
[9]
  composite z-score: -0.0032
[10]
  composite z-score: 2.19
[11]
  z-score: 1.06 (inactive)
[12]
  composite z-score: -0.007
[13]
  z-score: 0.799 (inactive)
[14]
  z-score: 0.33 (inactive)
[15]
  z-score: -0.0825 (inactive)
[16]
  z-score: 0.129 (inactive)
[17]
  z-score: -0.0315
[18]
  z-score: -0.241 (inactive)
[19]
  z-score: 0.382 (inactive)
[20]
  z-score: 1.05

## COc1ccc(CCNC(=O)[C@@H]2c3ccccc3C(=O)N(CC34CC5CC(CC(C5)C3)C4)[C@H]2c2ccc(CO)cc2)cc1
[1]
  composite z-score: 0.788
[2]
  z-score: -3.34 (inactive)
[3]
  z-score: -2.65 (inactive)
[4]
  z-score: 0.441 (inactive)
[5]
  z-score: -0.887 (inactive)
[6]
  composite z-score: 0.4
[7]
  composite z-score: -0.0006
[8]
  composite z-score: 0.713
[9]
  composite z-score: 0.801
[10]
  composite z-score: 1.4
[11]
  z-score: 0.414 (inactive)
[12]
  composite z-score: -0.0982
[13]
  z-score: 5.38 (inactive)
[14]
  z-score: 0.345 (inactive)
[15]
  z-score: 0.68 (inactive)
[16]
  z-score: -0.484 (inactive)
[17]
  z-score: 1.15
[18]
  z-score: -2.37 (inactive)
[19]
  z-score: -1.91 (inactive)
[20]
  z-score: -5.14

## O=C1O[C@H](c2ccccc2)[C@H](c2ccccc2)N2[C@H]1[C@@H](C(=O)NC[C@H](O)c1ccccc1)[C@]1(C(=O)Nc3ccc(C#CCCO)cc31)[C@H]2c1ccccc1OCCO
[1]
  composite z-score: -0.24
[2]
  z-score: -1.9 (inactive)
[3]
  z-score: -0.491 (inactive)
[4]
  z-score: -0.141 (inactive)
[5]
  z-score: -0.27 (inactive)
[6]
  composite z-score: -0.0243
[7]
  composite z-score: 0.0633
[8]
  composite z-score: 0.898
[9]
  composite z-score: 1.01
[10]
  composite z-score: 1.97
[11]
  z-score: 0.631 (inactive)
[12]
  composite z-score: 0.0752
[13]
  z-score: 2.45 (inactive)
[14]
  z-score: 0.612 (inactive)
[15]
  z-score: 0.478 (inactive)
[16]
  z-score: 0.786 (inactive)
[17]
  z-score: 0.288
[18]
  z-score: 2.14 (inactive)
[19]
  z-score: 1.35 (inactive)
[20]
  z-score: 1.6

## COCCOC(=O)N1C(=O)[C@@]2(c3cc(C#CC4(O)CCCCCC4)ccc31)[C@H](c1ccc(OCCO)cc1)N1[C@H](c3ccccc3)[C@H](c3ccccc3)OC(=O)[C@H]1[C@@H]2C(N)=O
[1]
  composite z-score: 0.437
[2]
  z-score: -4.15 (inactive)
[3]
  z-score: 0.323 (inactive)
[4]
  z-score: 0.468 (inactive)
[5]
  z-score: 0.595 (inactive)
[6]
  composite z-score: 0.213
[7]
  composite z-score: 0.0804
[8]
  composite z-score: 0.974
[9]
  composite z-score: 0.861
[10]
  composite z-score: 1.33
[11]
  z-score: -0.137 (inactive)
[12]
  composite z-score: 0.223
[13]
  z-score: 4.19 (inactive)
[14]
  z-score: 1.89 (inactive)
[15]
  z-score: 0.295 (inactive)
[16]
  z-score: 0.999 (inactive)
[17]
  z-score: -0.485
[18]
  z-score: 1.82 (inactive)
[19]
  z-score: 0.847 (inactive)
[20]
  z-score: -0.305

## C/C=C/CN(C(=O)C#Cc1ccccc1)[C@H](CO[Si](C)(C)C(C)(C)C)c1ccccc1
[1]
  composite z-score: -0.515
[2]
  z-score: -4.31 (inactive)
[3]
  z-score: 1.09 (inactive)
[4]
  z-score: 1.94 (inactive)
[5]
  z-score: -0.757 (inactive)
[6]
  composite z-score: -1.06
[7]
  composite z-score: -0.353
[8]
  composite z-score: -0.724
[9]
  composite z-score: -0.841
[10]
  composite z-score: 0.248
[11]
  z-score: 2.64 (inactive)
[12]
  composite z-score: -0.324
[13]
  z-score: 0.567 (inactive)
[14]
  z-score: -0.912 (inactive)
[15]
  z-score: -0.509 (inactive)
[16]
  z-score: -1.83 (inactive)
[17]
  z-score: 1.52
[18]
  z-score: 0.405 (inactive)
[19]
  z-score: 0.123 (inactive)
[20]
  z-score: -0.373

## CCC[C@@H]1C=C(C(=O)OCC)[C@H](c2ccccc2)N1S(=O)(=O)c1ccc(C)cc1
[1]
  composite z-score: 0.539
[2]
  z-score: -4.29 (inactive)
[3]
  z-score: 1.18 (inactive)
[4]
  z-score: -0.527 (inactive)
[5]
  z-score: -0.578 (inactive)
[6]
  composite z-score: 0.795
[7]
  composite z-score: 0.436
[8]
  composite z-score: 0.131
[9]
  composite z-score: 0.373
[10]
  composite z-score: 0.203
[11]
  z-score: -0.843 (inactive)
[12]
  composite z-score: 0.316
[13]
  z-score: -0.0086 (inactive)
[14]
  z-score: 0.979 (inactive)
[15]
  z-score: -0.628 (inactive)
[16]
  z-score: 0.0962 (inactive)
[17]
  z-score: -0.788
[18]
  z-score: -0.671 (inactive)
[19]
  z-score: -0.646 (inactive)
[20]
  z-score: -0.135

## C#CCN=C(N)N
[1]
  composite z-score: 0.0311
[2]
  z-score: -0.347 (inactive)
[3]
  z-score: 0.214 (inactive)
[4]
  z-score: -0.0247 (inactive)
[5]
  z-score: -0.055 (inactive)
[6]
  composite z-score: 0.314
[7]
  composite z-score: 0.0797
[8]
  composite z-score: 1.7
[9]
  composite z-score: 0.832
[10]
  composite z-score: 0.666
[11]
  z-score: 0.0764 (inactive)
[12]
  composite z-score: -0.214
[13]
  z-score: 0.269 (inactive)
[14]
  z-score: 0.347 (inactive)
[15]
  z-score: -0.765 (inactive)
[16]
  z-score: -0.0065 (inactive)
[17]
  z-score: -0.871
[18]
  z-score: 0.059 (inactive)
[19]
  z-score: 0.217 (inactive)
[20]
  z-score: -0.0927

## COCCOC(=O)N1C(=O)[C@@]2(c3cc(C#CC4(O)CCCCCC4)ccc31)[C@H](C(=O)N1CCc3cc(OC)c(OC)cc3C1)[C@H]1C(=O)O[C@H](c3ccccc3)[C@H](c3ccccc3)N1[C@@H]2c1ccc(O)cc1
[1]
  composite z-score: 0.869
[2]
  z-score: -1.83 (inactive)
[3]
  z-score: 0.0231 (inactive)
[4]
  z-score: 1.68 (inactive)
[5]
  z-score: 8.06 (active)
[6]
  composite z-score: 0.398
[7]
  composite z-score: 0.306
[8]
  composite z-score: 1.25
[9]
  composite z-score: 0.538
[10]
  composite z-score: 0.774
[11]
  z-score: 1.27 (inactive)
[12]
  composite z-score: 0.176
[13]
  z-score: 1.31 (inactive)
[14]
  z-score: 0.735 (inactive)
[15]
  z-score: 1.89 (inactive)
[16]
  z-score: 0.712 (inactive)
[17]
  z-score: 0.278
[18]
  z-score: 2.19 (inactive)
[19]
  z-score: 0.296 (inactive)
[20]
  z-score: 0.725

## COCCOC(=O)N1C(=O)[C@@]2(c3cc(C#CC4(O)CCCCCC4)ccc31)[C@H](c1ccccc1OCCO)N1[C@H](c3ccccc3)[C@H](c3ccccc3)OC(=O)[C@H]1[C@@H]2C(=O)N1CCCCCCC1
[1]
  composite z-score: 0.611
[2]
  z-score: -4.01 (inactive)
[3]
  z-score: -0.977 (inactive)
[4]
  z-score: -1.01 (inactive)
[5]
  z-score: 0.881 (inactive)
[6]
  composite z-score: 1.64
[7]
  composite z-score: 1.2
[8]
  composite z-score: 0.812
[9]
  composite z-score: 1.02
[10]
  composite z-score: 2.01
[11]
  z-score: 0.499 (inactive)
[12]
  composite z-score: 2.49
[13]
  z-score: 0.257 (inactive)
[14]
  z-score: 0.755 (inactive)
[15]
  z-score: 0.196 (inactive)
[16]
  z-score: 0.653 (inactive)
[17]
  z-score: 0.119
[18]
  z-score: 0.297 (inactive)
[19]
  z-score: 0.104 (inactive)
[20]
  z-score: 1.13
